Pf Dd2 growth: blocks in vitro growth of P. falciparum Dd2; 120,000 compounds, 4.3% hits; Potency, µM (top dose mostly 28.9 µM), inactives show at the highest dose activity, negative = inhibition, most hits filed as inhibitors; P. falciparum Dd2 growth, SYBR Green, 72 h; AID 1347417; active means well fitted inhibition curve with a large enough effect;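 further: plate controls were DMSO vehicle for no effect and reference drug for full effect; nearly all actives have a fitted effect of over 65% in size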
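Infected erythrocytes (Dd2, 0.3% parasitemia, 2.5% hematocrit final) are added to compound in RPMI-1640/Albumax II medium, grown 72 h at 37C in low oxygen, then lysed with saponin/Triton-X containing SYBR Green and read by fluorescence.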
Numbers without * were called inactive; i = inactive; [ ] = another dose, or the depositor's remark. Only a selection was taken, and hits are over-represented in it overall. Potency means the concentration at half of the fitted maximal effect.

SMILES | Pf Dd2 growth
CN(CCC(C)(C)O)C(=O)c1cc2c(C(F)(F)F)nn(C)c2s1 | -19%
Cc1ccc(C(=O)N2CCCC3(CC(c4ccccn4)=NO3)C2)cc1 (configuration not stated) | 4%
O=C(CSC1=Nc2ccccc2C2=NC(CCC(=O)NC3CCCCC3)C(=O)N12)Nc1cccc(C(F)(F)F)c1 (configuration not stated) | 10µM*
COc1ccc(CCNC(=O)CN2CC3CC(C2)[C@H]2CCCC(=O)N2C3)cc1OC (some centres not stated) | -11%
O=C(c1ccc2c(c1)N(Cc1ccccc1)C(=O)c1ccccc1S2(=O)=O)N1CCN(Cc2ccccc2)CC1 | 8.9µM*
O=C1N(Cc2ccccc2F)CCOC12CCN(Cc1ccc(F)cc1F)CC2 | 2.5µM*
CC1=C[C@@H](CN2CCC[C@H]2CO)[C@H](C(C)C)C[C@H]1Cc1nnc(-c2ccc(N(C)C)cc2)o1 | 1.4µM*
CCn1c(CN(C)C)nnc1C1CCN(C(=O)CN(C)c2ccccc2)CC1 | 7%
O=C(O)C1=NOC2CN([S+](=O)([O-])C3CCCC3)CC12 (configuration not stated) | 23%[44.1 µM]
COCCN1Cc2ccc(NCC(C)C)nc2C(C)(C(=O)NCc2cccnc2)C1 (configuration not stated) | -17%[44.1 µM]
COCCN1C(=O)[C@H]2CN(Cc3cccc(C#N)c3)C[C@H]2C1=O | -6%
COc1ccc(CN2CCN3C(=O)N(Cc4ccc(OC)cc4)C[C@H]3C2)cc1 | -6%[44.1 µM]
Cc1c(CNCCCc2ccccc2)c(C(=O)O)c(C)n1Cc1ccc(Cl)cc1 | 8.9µM*
Cn1c(CN2CCCCC2)nc2cc(NC(=O)c3cccc(Br)c3)ccc21 | -9%
COc1cccc(C(=O)N2CCCC(n3cc(-c4nc(C5CC5)no4)nn3)C2)c1 (configuration not stated) | -17%
Cc1cc(Cl)ccc1NS(=O)(=O)c1ccc2c(c1)CCN2S(C)(=O)=O | 0%
CC(C)n1cc(CN2CCC(Oc3ccc(C(=O)NC4CCCC4)cc3Cl)CC2)cn1 | -10%
CCc1ccc(NC(=O)C2CCC(CNS(=O)(=O)c3ccc4c(c3)CC(C)N4C(C)=O)CC2)cc1 (configuration not stated) | 10µM*
CCN1C(=O)CCN(C(=O)Cc2cccc(OC)c2)CC12CCOCC2 | 20%
CNC(=O)c1c(NC(=O)c2ccc(S(=O)(=O)N3CCCCC3C)cc2)sc2c1CCC2 (configuration not stated) | i
CN1C(=O)N(C)C2(CCN(CCOc3ccc(F)cc3)C2)C1=O (configuration not stated) | -3%
COC(=O)[C@H](NC(=O)[C@@H]1C[C@H](NC(=O)Nc2ccc(F)cc2F)CN1C(=O)CSC)C(C)C | -7%
CC1=C[C@@H](CN2CCC[C@H]2CO)[C@H](C(C)C)C[C@H]1Cc1nnc(-c2cncn2C)o1 | -33%[44.1 µM]
O=C(CCCc1ccccc1)N1CCC(Cc2nc(-c3ccc(F)cc3)no2)CC1 | -5%
CN(C)c1cccc(C(=O)N2CCC(n3cc(-c4nc(C5CC5)no4)nn3)C2)c1 (configuration not stated) | i
SMILES | Pf Dd2 growth
CN(C)c1nc2c(c(=O)[nH]1)CCN(Cc1ccccc1)CC2 | 17%[5.79 µM]
Cc1ccc(NS(=O)(=O)c2ccc3[nH]c(=O)ccc3c2)cc1N(C)C | -16%
CCc1[nH]c2c(CNC(=O)C(C)O)cc(C)cc2c1C (configuration not stated) | -6%
N#Cc1ccc(C(=O)N2CCC3(CC2)CC(CO)N(C(=O)c2ccccc2)C3)cc1 (configuration not stated) | -11%
CCc1c(CN2CCN(c3ccccc3F)CC2)csc1C | -1%
CCOc1ccc(NC(=O)COc2cccc(-c3nnc4n3CCCC4)c2)cc1 | 2.8µM*
Cc1cc(C)n(-c2nnc(Nc3ccc(C)c(Cl)c3)c3ccccc23)n1 | i
OCC1CN(C2CCC2)CC12CCN(Cc1ccc(F)cc1)CC2 (configuration not stated) | 13µM*
Cn1ccnc1C(=O)N1CCCCCNC(=O)[C@H]2C[C@H](C(=O)N3CCc4ccccc4C3)C[C@H]21 | -25%
NC(=O)CCNC(=O)C1=C[C@@H](NC(=O)Nc2cccc(F)c2)[C@@H](O)[C@H](O)C1 | -23%[44.1 µM]
COc1cccc(CN2CCCC(N3CCN(c4cccc(C(F)(F)F)c4)CC3)C2)c1O (configuration not stated) | 0.4µM*
COCCNC(=O)c1ccc2c(c1)N(Cc1cccc(Cl)c1)C(=O)c1ccccc1S2=O (configuration not stated) | 22%
O=C(COc1ccccc1)Nc1sc2c(c1C(=O)Nc1ccccc1Cl)CCCCC2 | 97%
COc1ccc(OC)c(-n2nnc(-c3nc(-c4ccc5c(c4)OCO5)no3)c2C)c1 | -6%
NC1CCCN(c2cc(N3CCCC3)ncn2)C1 (configuration not stated) | -6%[5.79 µM]
COc1ccc(C(=O)N2CCCC(n3cc(-c4nc(C(C)C)no4)nn3)C2)cc1 (configuration not stated) | 13µM*
COc1ccc(CNC(=O)c2c(Nc3ccc(OC)cc3OC)sc(C(=O)c3ccc(Cl)cc3)c2N)cc1 | i
CCOCCCN1C(=O)c2[nH]nc(-c3ccccc3O)c2C1c1ccc(CC)cc1 (configuration not stated) | 11µM*
COc1ccccc1C(=O)NC1CCN(c2cc(-c3ccc(Cl)cc3)[nH]n2)CC1 | i
Nc1nc(C2CC(N)C2)cc(N2CCC(C(=O)NCc3ccccn3)CC2)n1 (configuration not stated) | -22%
Oc1ccccc1CN1C[C@H](O)C[C@H]1c1nc(-c2ccncc2)no1 | -8%[44.1 µM]
Cc1cc(CNC(=O)[C@@H]2CCC[C@@H](NC(=O)C3CCCC3)CN(C)C(=O)C2)no1 | -14%[44.1 µM]
Cc1ccc(NC(=O)N2CCN(c3nnc(C)c4c(C)n(-c5ccccc5)nc34)CC2)c(Cl)c1 | 63%
Cc1cc(C(=O)NC2CC(=O)N(Cc3ccccc3C(F)(F)F)C2)nn1C (configuration not stated) | -5%
COCC(=O)N1CCC2(CC1)OC(=O)N(Cc1cccc(OC)c1)C2(C)c1cccnc1 (configuration not stated) | -10%[44.1 µM]
SMILES | Pf Dd2 growth
COCC1CCN(Cc2cc3cc4c(cc3nc2-c2ccc(Cl)cc2)OCO4)C1 (configuration not stated) | i
O=C(O)C1CCc2nnc(C3CCN(C(=O)c4ccc(F)cc4)C3)n21 (configuration not stated) | 10%
CC1=C[C@@H](CNCc2ccc(Cl)cc2)[C@H](C(C)C)C[C@H]1Cc1nnc(-c2cncn2C)o1 | 4µM*
O=C(Cc1ccc(Cl)cc1)N1CCC(n2cc(-c3nc(-c4ccccc4)no3)nn2)C1 (configuration not stated) | -16%
COc1ccc(CN2CC[C@H]3COC(=O)N3c3cc(F)ccc3C2)cc1 | i
O=C1CCN(S(=O)(=O)c2ccccc2)CCCN(C(=O)C2(c3ccccc3)CC2)CCN1 | 0.79µM*
N#Cc1ccc(CN2CC[C@H](c3nnc(-c4ccccc4F)o3)C2)cc1 | i

Bioassay records from PubChem BioAssay.
